Source: PubChem BioAssay
Values joined by “and” are separate entries in the source; they are usually repeats but may differ in a detail not shown here. Identical values can stand only once. For some assays here: Results with a measured potency or affinity are listed apart. Active and inactive are the calls of the source.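 The calls were made as follows, unless noted: active = normalized viability below 100% at a tested concentration; inactive = the rest.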

How the values were obtained:
[1] = hESC survival regulators, cell-based (AID 493140; call rule not given here;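 also: cells exposed to compounds for four days before counting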); settings: human embryonic stem cell survival screen; stronger effect = higher value
[2] = molecular target: 6-phosphogluconate dehydrogenase, decarboxylating (Homo sapiens) (UniProt P52209); experiment: 6PGD enzyme inhibitors, primary screen, biochemical, human, recombinant enzyme, NADPH absorbance (AID 1159550;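 active = at least 20% inhibition of 6-phosphogluconate dehydrogenase activity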); settings: recombinant 6PGD, NADPH absorbance 341 nm; at 10 µM; stronger effect = higher value
Sequence of 6-phosphogluconate dehydrogenase, decarboxylating (Homo sapiens) (P52209 whole entry, looked up): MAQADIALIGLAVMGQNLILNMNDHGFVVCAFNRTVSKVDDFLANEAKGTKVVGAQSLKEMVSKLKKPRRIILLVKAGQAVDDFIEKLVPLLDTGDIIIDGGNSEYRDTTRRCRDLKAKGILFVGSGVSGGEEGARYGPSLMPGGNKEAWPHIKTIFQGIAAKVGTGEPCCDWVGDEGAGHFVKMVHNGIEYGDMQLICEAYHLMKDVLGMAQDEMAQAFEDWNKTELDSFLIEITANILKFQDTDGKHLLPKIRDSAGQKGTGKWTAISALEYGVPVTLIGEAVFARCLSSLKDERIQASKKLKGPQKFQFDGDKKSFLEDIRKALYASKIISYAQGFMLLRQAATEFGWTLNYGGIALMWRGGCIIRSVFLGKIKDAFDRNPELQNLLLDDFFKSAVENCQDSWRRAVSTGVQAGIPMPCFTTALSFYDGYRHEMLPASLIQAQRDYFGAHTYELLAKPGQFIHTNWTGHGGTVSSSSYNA

[3] = differential killing of epithelial or mesenchymal cells, primary screen, imaging, PC-3E GFP, TEM4-18 mCherry, co-culture (AID 1345086;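 active = compounds killing one labelled cell type while sparing the other, by normalised counts and ratio limits, not self-fluorescent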;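 as to all read-outs here: cells exposed to compound for 72 h before imaging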;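 as to red/green cell ratio (normalised): normalised mesenchymal count divided by normalised epithelial count so high means epithelial killing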); settings: imaging cell counts, at 1 µM; for red/green cell ratio (normalised): actives lie on both sides, counts scaled to control wells, 1 = unselective
[4] = sensitizers of A549 cells to miR-34 induction, primary screen, imaging, A549 dox-inducible miR-34, nuclei and caspase counts (AID 1347080;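 active = compounds whose cell count with miR-34 switched on is under 0.7 times the count with it off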); settings: A549 miR-34 inducible, Hoechst nuclei count, 48 h
[5] = survival rescue of mitochondrial mutant cells in low glucose, primary screen, MELAS cybrids, Rieske KO mouse fibroblasts, CellTiter-Glo (AID 1508586;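 active = mean z-score across replicates of 1.96 or higher in either the MELAS or the Rieske mutant cell line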;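 also: z relative to plate mean and SD of compound and empty wells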)
[6] = ovarian cancer cell viability with rucaparib, profiling panel, oncology-focused library, rucaparib conditional (AID 1508598); settings: patient-derived ovarian cancer cells, CellTiter-Glo viability, 144 h, stronger effect = lower value
[7] = molecular target: Mitogen-activated protein kinase 7 (Homo sapiens) (UniProt Q13164); experiment: ERK5 transactivation activators in reporter cells, primary screen, cell-based, HTS (AID 1508626;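 active = luciferase signal above three times the same-plate solvent-only control wells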;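 also: luciferase driven by Gal4-ERK5 fusion binding five Gal4 sites before minimal TATA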); settings: HeLa Gal4-ERK5 transactivation, 18 h, at 5 µM, stronger effect = higher value
Sequence of Mitogen-activated protein kinase 7 (Homo sapiens) (Q13164 whole entry, looked up, the tested form may be a part): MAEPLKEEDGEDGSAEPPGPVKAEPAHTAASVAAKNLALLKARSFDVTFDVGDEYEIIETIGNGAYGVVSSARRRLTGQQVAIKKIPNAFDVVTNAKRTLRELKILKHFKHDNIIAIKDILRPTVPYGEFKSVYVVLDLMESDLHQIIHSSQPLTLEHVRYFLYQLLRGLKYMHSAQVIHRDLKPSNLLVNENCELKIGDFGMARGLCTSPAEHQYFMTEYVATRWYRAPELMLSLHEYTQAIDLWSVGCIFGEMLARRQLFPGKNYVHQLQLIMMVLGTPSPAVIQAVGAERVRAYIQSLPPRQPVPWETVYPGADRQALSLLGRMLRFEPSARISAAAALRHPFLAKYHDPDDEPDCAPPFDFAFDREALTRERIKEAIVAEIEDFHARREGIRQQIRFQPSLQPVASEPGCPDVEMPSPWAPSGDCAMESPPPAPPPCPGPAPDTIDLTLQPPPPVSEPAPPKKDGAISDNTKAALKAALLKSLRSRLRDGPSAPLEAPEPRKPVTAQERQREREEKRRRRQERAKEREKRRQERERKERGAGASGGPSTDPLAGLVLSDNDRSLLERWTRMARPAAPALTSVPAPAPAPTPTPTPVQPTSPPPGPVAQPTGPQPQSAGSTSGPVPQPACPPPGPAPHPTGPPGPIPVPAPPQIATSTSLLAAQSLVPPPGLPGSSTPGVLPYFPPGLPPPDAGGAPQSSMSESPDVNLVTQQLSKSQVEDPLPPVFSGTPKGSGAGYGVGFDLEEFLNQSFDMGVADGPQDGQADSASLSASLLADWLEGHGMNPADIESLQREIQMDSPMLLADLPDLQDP

[8] = polyglutamine-triggered caspase-3 activation inhibitors, cell-based (AID 1583); settings: polyglutamine-induced caspase-3 activation, cell assay; stronger effect = higher value;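 tested at 10 µM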
[9] = suppressors of polyQ aggregation in yeast, 75Q-TubU reporter (AID 1593); settings: Yeast 75Q polyglutamine aggregation reporter
[10] = rescue of polyQ-huntingtin neuronal dysfunction in worms, whole organism, C. elegans mechanosensory neurons, N-terminal huntingtin (AID 1599); settings: touch response, stronger effect = higher value
[11] = inhibitors of mitochondrial cytochrome c release, biochemical, purified mitochondria (AID 1603); settings: stronger effect = lower value;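 also: mouse liver mitochondria challenged with calcium chloride; signal normalized to the plate average as 100%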
[12] = inhibitors of polyQ protein aggregation (AID 1604); settings: polyglutamine-induced protein aggregation inhibition assay; stronger effect = higher value; tested at 2.5 µM
[13] = enhancers of glutamate uptake in motor neurons, MN-1 cell line (AID 1612); settings: MN-1 motor neuron cells, stronger effect = higher value;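 also: tested at 1 µM final; 0% = mean of DMSO vehicle wells on each plate; positive means more glutamate uptake than control and negative means less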
[14] = reducers of polyQ inclusions in PC12 cells, cell-based, NGF-treated PC12, GFPQ80 (AID 1614); settings: PC12 NGF-treated GFP-polyQ80 inclusion reduction;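 also: lower means fewer inclusions and 0 means no inclusions at all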
[15] = suppressors of polyglutamine aggregation in yeast, 75Q-TubH (AID 1616); settings: S. cerevisiae 75Q-TubH polyglutamine aggregation suppression; stronger effect = higher value
[16] = liver-stage malaria parasite growth inhibition, primary screen, cell-based, HepG2, luciferase luminescence, HepG2 viability (AID 624349; in the data active = parasite load remaining mostly below about 12%, no sharp cut-off; inactive = mostly above about 10%;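 also: 100% = mean of DMSO negative control wells on the same plate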); settings: P. berghei liver stage in HepG2, luciferase luminescence, concentration not given here; parasite load remaining: stronger effect = lower value; viability: measured here: HepG2 viability without parasites
[17] = measured here: epithelial PC-3E GFP cell survival
[18] = measured here: mesenchymal TEM4-18 mCherry cell survival
[19] = stronger effect = lower value, cell number ratio, induced over uninduced
[20] = measured here: relative caspase fold change +Dox/-Dox
[21] = measured here: total cells with miR-34 induction, stronger effect = lower value
[22] = measured here: total cells without miR-34 induction
[23] = MELAS cybrid survival, CellTiter-Glo 48 h, stronger effect = higher value
[24] = Rieske KO mouse fibroblast survival, CellTiter-Glo 72 h

In the case of `c1ccc2c(Cc3c[nH]c4ccccc34)c[nH]c2c1`, the survival [1] is reported as 89.8 (inactive), the inhibition [2] is reported as 2.37% (inactive) and the red/green cell ratio (normalised) [3] is reported as 0.91 (inactive). The normalised cell number [3, 17] was 1.11, the normalised cell number [3, 18] was 1.01 and the fold change [4, 19] was 0.926 (inactive). It also gave a fold change [4, 20] of 0.966, a cell count [4, 21] of 4780 and a cell count [4, 22] of 5160.
In the case of `Cc1cc(O)c2c(c1)C(=O)c1cccc(O)c1C2=O`, the inhibition [2] is reported as 2.69% (inactive), the red/green cell ratio (normalised) [3] is reported as 1.03 (inactive) and the normalised cell number [3, 17] is reported as 0.99. For the same molecule, the normalised cell number [3, 18] was 1.02, the fold change [4, 19] was 0.938 (inactive) and the fold change [4, 20] was 0.889. For the same molecule, the cell count [4, 21] was 10200, the cell count [4, 22] was 10900 and the z-score [5, 23] was -0.322 (inactive). For the same molecule, the z-score [5, 24] was 0.837, the viability ([6]; at 0.000305 µM, OCI-C5x cells, with rucaparib 10 µM, 100% = cells with rucaparib alone) was 120% (inactive) and the viability ([6]; at 0.000305 µM, OCI-C5x cells, without rucaparib) was 106% (inactive). For the same molecule, the viability ([6]; at 0.000305 µM, OCI-P5x cells, with rucaparib 20 µM, 100% = cells with rucaparib alone) was 93.2% (active), the viability ([6]; at 0.000305 µM, OCI-P5x cells, without rucaparib) was 92.5% (active) and the viability ([6]; at 0.00122 µM, OCI-C5x cells, with rucaparib 10 µM, 100% = cells with rucaparib alone) was 115% (inactive). The viability ([6]; at 0.00122 µM, OCI-C5x cells, without rucaparib) was 113% (inactive), the viability ([6]; at 0.00122 µM, OCI-P5x cells, with rucaparib 20 µM, 100% = cells with rucaparib alone) was 92.4% (active) and the viability ([6]; at 0.00122 µM, OCI-P5x cells, without rucaparib) was 95.7% (active). The viability ([6]; at 0.00488 µM, OCI-C5x cells, with rucaparib 10 µM, 100% = cells with rucaparib alone) was 117% (inactive), the viability ([6]; at 0.00488 µM, OCI-C5x cells, without rucaparib) was 112% (inactive) and the viability ([6]; at 0.00488 µM, OCI-P5x cells, with rucaparib 20 µM, 100% = cells with rucaparib alone) was 94.8% (active). The viability ([6]; at 0.00488 µM, OCI-P5x cells, without rucaparib) was 102% (inactive), the viability ([6]; at 0.0195 µM, OCI-C5x cells, with rucaparib 10 µM, 100% = cells with rucaparib alone) was 115% (inactive) and the viability ([6]; at 0.0195 µM, OCI-C5x cells, without rucaparib) was 103% (inactive). For the same molecule, the viability ([6]; at 0.0195 µM, OCI-P5x cells, with rucaparib 20 µM, 100% = cells with rucaparib alone) was 104% (inactive), the viability ([6]; at 0.0195 µM, OCI-P5x cells, without rucaparib) was 104% (inactive) and the viability ([6]; at 0.0781 µM, OCI-C5x cells, with rucaparib 10 µM, 100% = cells with rucaparib alone) was 112% (inactive). For the same molecule, the viability ([6]; at 0.0781 µM, OCI-C5x cells, without rucaparib) was 113% (inactive), the viability ([6]; at 0.0781 µM, OCI-P5x cells, with rucaparib 20 µM, 100% = cells with rucaparib alone) was 105% (inactive) and the viability ([6]; at 0.0781 µM, OCI-P5x cells, without rucaparib) was 107% (inactive). For the same molecule, the viability ([6]; at 0.313 µM, OCI-C5x cells, with rucaparib 10 µM, 100% = cells with rucaparib alone) was 102% (inactive), the viability ([6]; at 0.313 µM, OCI-C5x cells, without rucaparib) was 104% (inactive) and the viability ([6]; at 0.313 µM, OCI-P5x cells, with rucaparib 20 µM, 100% = cells with rucaparib alone) was 101% (inactive). The viability ([6]; at 0.313 µM, OCI-P5x cells, without rucaparib) was 109% (inactive), the viability ([6]; at 1.25 µM, OCI-C5x cells, with rucaparib 10 µM, 100% = cells with rucaparib alone) was 114% (inactive) and the viability ([6]; at 1.25 µM, OCI-C5x cells, without rucaparib) was 118% (inactive). The viability ([6]; at 1.25 µM, OCI-P5x cells, with rucaparib 20 µM, 100% = cells with rucaparib alone) was 111% (inactive), the viability ([6]; at 1.25 µM, OCI-P5x cells, without rucaparib) was 109% (inactive) and the viability ([6]; at 5 µM, OCI-C5x cells, with rucaparib 10 µM, 100% = cells with rucaparib alone) was 121% (inactive). For the same molecule, the viability ([6]; at 5 µM, OCI-C5x cells, without rucaparib) was 114% (inactive), the viability ([6]; at 5 µM, OCI-P5x cells, with rucaparib 20 µM, 100% = cells with rucaparib alone) was 97.2% (active) and the viability ([6]; at 5 µM, OCI-P5x cells, without rucaparib) was 108% (inactive). For the same molecule, the luciferase signal [7] was 64 AU (inactive).
`c1coc(CNc2ncnc3nc[nH]c23)c1` gave an inhibition [8] of 6.38%, a score [9] of 1.14 and a rescue above control [10] of 19.9. For the same molecule, the cytochrome c release ratio [11] was 1.1, the inhibition of aggregation [12] was 68.2% and the glutamate uptake change [13] was -3.65%. The inclusion score [14] was 2, the aggregation suppression score [15] was 0.807 and the survival [1] was 3.5 (inactive). The parasite load remaining [16] was 122% (inactive) and 193% (inactive), the viability [16] was 98% and 74% and the inhibition [2] was 6.86% (inactive). The red/green cell ratio (normalised) [3] was 1.01 (inactive), the normalised cell number [3, 17] was 1.05 and the normalised cell number [3, 18] was 1.07. The fold change [4, 19] was 1.04 (inactive) and 1.1 (inactive), the fold change [4, 20] was 0.935 and 0.585 and the cell count [4, 21] was 8620 and 8070. The cell count [4, 22] was 8250 and 7310, the z-score [5, 23] was -0.185 (inactive) and -0.0285 (inactive) and the z-score [5, 24] was -0.0997 and -0.188. For the same molecule, the luciferase signal [7] was 84 AU (inactive).
